Source: PubChem BioAssay AID485317 (Broad Institute, 2010)
Among all 290,000 compounds or so, about 11,000 (3.8%) were called active. This is one part of a sample in which actives are shown more often than they occur.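 Rule for the calls: active = mean replicate inhibition above about 79%, with every replicate also reaching it (limit read from the data); inconclusive = only one of the two criteria met; inactive = mean below limit and not every replicate reaching it.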

These compounds were tested against FAD-linked sulfhydryl oxidase ALR (Homo sapiens) (UniProt P55789) (assay: inhibitors of human ALR sulfhydryl oxidase, primary screen, biochemical, H2O2 detection, HRP-luminol luminescence, single point (AID 485317)). Conditions: purified ALR, DTT oxidation, active compounds read high, concentration not given here.
FAD-linked sulfhydryl oxidase ALR (Homo sapiens), sequence (P55789 whole entry, looked up): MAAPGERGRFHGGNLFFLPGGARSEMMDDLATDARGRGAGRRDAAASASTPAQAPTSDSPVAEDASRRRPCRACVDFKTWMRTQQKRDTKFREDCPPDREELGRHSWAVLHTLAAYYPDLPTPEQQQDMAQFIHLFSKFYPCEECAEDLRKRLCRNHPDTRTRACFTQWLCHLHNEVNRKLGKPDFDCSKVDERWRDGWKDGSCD

inhibition, inactive:
O=C(COC(=O)c1ncc(Cl)c(Cl)c1Cl)NCc1ccccc1 -2.75%, CCOC(=O)CSC1=C(C#N)C(c2ccco2)C(C(=O)OCc2ccccc2)=C(C)N1 (centres undefined) -2.61%, CCCCN(C(=O)C1=NN(c2cc(C)ccc2C)C(=O)CC1)c1c(N)n(CCC)c(=O)[nH]c1=O 0.0423%, O=S(=O)(c1ccc(Cl)cc1)c1nc(-c2ccco2)oc1N1CCCCC1 5.77%, Cc1ccc(S(=O)(=O)Nc2nc(C)cc(-n3nc(C)cc3C)n2)cc1 7.83%, CC1CCCCC1NC(=O)CSc1nnc(-c2ccncc2)n1CCCN(C)C (centres undefined) -3.25%, COc1ccc(C(=O)CSc2n[nH]c(N)n2)cc1 -11%, C=CCOc1ccc(/C=N/NC(=O)C(C)Sc2ccccn2)cc1OCC (centres undefined) -4.04%, Cn1nnnc1SCC(=O)Nc1sccc1C(N)=O 23.5%, N#Cc1ccc(OCC(=O)NC(=O)NC2CCS(=O)(=O)C2)cc1 (centres undefined) -0.0725%, O=C(COC(=O)/C=C/c1ccc(Br)o1)Nc1cccc(S(=O)(=O)N2CCOCC2)c1 -1.78%, CN(C)CC(O)COc1ccc(C(C)(C)c2ccc(OCC(O)CN(C)C)cc2)cc1 (centres undefined) -9.59%, Cn1c(Nc2cccc(Cl)c2)nc2ccccc21 10.5%, Cc1ccc(S(=O)(=O)N2CCN(C(=O)CN3C(=O)NC(C)(c4ccc(Cl)cc4)C3=O)CC2)c(C)c1 (centres undefined) -8.79%, O=C(OCc1nc2ccccc2[nH]1)C1CCCCC1 0.03%, Cc1ccc(S(=O)(=O)N/N=C\c2cc3c(cc2[N+](=O)[O-])OCO3)cc1 -3.17%, O=S(=O)(c1ccc(F)cc1)N1CCN=C1SCc1cccc(F)c1 -6.25%, CN1CCN(C2Cc3ccc(Cl)cc3Sc3ccc(F)cc32)CC1 (centres undefined) 4.93%, CC(=O)Nc1ccc(S(=O)(=O)Nc2nc(-c3ccc(C(C)(C)C)cc3)cs2)cc1 14.9%, CCCNC(=O)c1onc(CSc2ccc(F)cc2)c1C(=O)NC(C)C 3.87%, CC(=O)Nc1ccc(C(=O)NNC(=O)CCCCC(=O)NNC(=O)c2ccc(NC(C)=O)cc2)cc1 -0.231%, Cc1cc(OCCCCOc2ccc(C#N)cc2)ccc1[N+](=O)[O-] 3.02%, COc1cc(OC)cc(-c2c(-c3cccs3)c3cc(-c4ccc(OC)nc4)ccc3n2C)c1 -18.1%, CCCN1C2CCCC1CC(NC(=O)c1cccc(OC)c1)C2 (centres undefined) -4.94%, Cc1ccc(S(=O)(=O)NCCC(=O)NCc2ccc(Cl)cc2)cc1C -3.37%, Cc1cccc(N(CC(O)CN(C)C)S(=O)(=O)c2ccccc2)c1 (centres undefined) -4.54%, CC(=O)NC1CC2CCCC(C1)N2CC(=O)Nc1ccccc1 (centres undefined) -9.69%, Cc1cc(C)c(-c2csc(NC(=O)CCCc3nc4ccccc4c(=O)[nH]3)n2)c(C)c1 -7.67%, O=C1CCCCC1Sc1ccc(Cl)cc1[N+](=O)[O-] (centres undefined) -27.8%, COc1ccc(C(=O)COC(=O)c2c(C)noc2C)cc1Cl 1.08%, CN1C(=O)/C(=C\c2ccc(-c3ccccc3)o2)SC1=S -6.32%, COc1cccc(NC(=O)C(Sc2nc3ccccc3c(=O)n2CC(C)C)c2ccccc2)c1 (centres undefined) -3.45%, Cc1noc(C)c1S(=O)(=O)N(C)C[C@H]1Oc2ccc(NC(=O)C3CCCCC3)cc2C(=O)N([C@H](C)CO)C[C@@H]1C 0.231%, CC(=O)Nc1ccc(C(=O)Nc2cccc(S(=O)(=O)NC3=NCCC3)c2)cc1 -4.84%, COc1cc(/C=N/Nc2nc3ccccc3s2)ccc1O 46.3%, Cc1ccc(CNC(=O)c2cc(-c3ccccc3C)n(CC3CC(c4cccc([N+](=O)[O-])c4)=NO3)n2)cc1 (centres undefined) -3.66%, CCOC(=O)c1c(-c2ccc(C)cc2)csc1/N=C(\C)C1=C(O)c2ccccc2C1=O 1.75%, COC(=O)c1ccc(NS(=O)(=O)c2cc3c4c(c2)C(C)C(=O)N4CCC3)cc1 (centres undefined) -2.24%, Cc1ccccc1OCC(=O)NNC(=O)c1ccc(-n2cncn2)c([N+](=O)[O-])c1 -24.1%, CCCCn1c(N)c(N(CC(C)C)C(=O)c2cccc(S(=O)(=O)N3CC(C)OC(C)C3)c2)c(=O)[nH]c1=O (centres undefined) -2.1%, CCOCc1c(C(=O)N2CCN(Cc3ccc(Br)s3)CC2)oc2ccccc12 1.34%, CCOC(=O)N1CCN(C(=O)c2ccccc2SCC(=O)NCC2CCCCC2)CC1 -0.603%, CN(c1ccccc1)S(=O)(=O)c1ccc(C(=O)N2CCN(c3ccccc3Cl)CC2)cc1 -8.17%, CC(=O)c1ccc(NC(=O)CSc2nc3ccccc3c(=O)n2CCCN2CCOCC2)cc1 23.1%, O=C(CSc1nnc(Nc2ccccc2)s1)Nc1cccnc1Cl 4.27%, O=C(c1ccc2ccccc2n1)N1CCN(c2ccccc2Cl)CC1 2.19%, O=C(Cc1ccc(Br)cc1)NCCc1ccccc1 -8.61%, O=C(CN1CCN(c2cccc(Cl)c2)CC1)Nc1ccc(S(=O)(=O)N2CCOCC2)cc1 -14.5%, COc1ccc(C(=O)CSc2nnc(COc3ccccc3)n2Cc2ccco2)cc1 13.2%, Cc1cc(C)c(OCC(=O)N/N=C/c2ccco2)c(C)c1 -5.47%, CN(CCc1ccccc1)C(=O)c1cccc(NC(=O)Cc2ccc([N+](=O)[O-])cc2)c1 1%, O=C(COC(=O)C1CCCO1)Nc1nc(-c2ccc(F)cc2)cs1 (centres undefined) -4.39%, CCc1ccc(NC(=O)CSc2nnc(-c3cnccn3)n2Cc2ccco2)cc1 29.4%, CCOC(=O)/C=C/c1ccc(C(F)(F)F)cc1S(=O)(=O)NC(C)(C)C 20.8%, O=C(CSc1nc2ccccc2c(=O)[nH]1)Nc1nc(-c2ccc(Br)cc2)cs1 -3.23%, CCOc1cc(/C=C(\C#N)c2nc(-c3cccs3)c(NC(C)=O)s2)ccc1O -22.4%, Cc1cccc(NS(=O)(=O)c2ccc(C)c(C(=O)NCC(c3ccccc3)N(C)C)c2)c1 (centres undefined) -16.5%, COc1ccc(-c2csc(NC3OC(=O)c4ccccc43)n2)cc1 (centres undefined) 22.4%, CCOC(=O)c1[nH]c2ccc(OC)cc2c1NC(=O)CCN1CCN(Cc2ccccc2)CC1 24.1%, CCOc1ccc2ccccc2c1/C=N/NC(=O)c1c(C)cc(C)[nH]c1=O -4.32%, Cc1ccc(C(=O)CSc2nnc(Cn3nnc4ccccc43)n2C)cc1 39.7%, COC(=O)c1ccc(C(NC(=O)OCc2ccccc2)/C(C)=C/[C@@H](C)C(=O)NCc2ccc(OC)c(OC)c2)cc1 (some centres undefined) -2.17%, Cc1ccc(C)c(OCC(=O)NNC(=O)C2CCC2)c1 -3.99%, O=C(Nc1nc(-c2cccnc2)cs1)c1ccccc1F 1.15%, COc1ccc(-c2nnc(SCc3cccnc3)o2)cc1 -15%, COc1ccccc1/C=N/Nc1nc(C)c(C(C)=O)s1 3.01%, COc1cc(/C=N/NC(=O)c2cc(C)n(-c3ccc(F)cc3)c2C)cc(OC)c1O 64%, CCC(=O)c1cc(F)ccc1OCC(=O)Nc1ccc2c(c1)OCCO2 -1.15%, Cc1ccc(-c2csc(-c3cc(C)on3)n2)cc1 -0.833%, CC(=O)C12CC(C)=C(C)CC1CC1C3CCC4=CC(=O)CCC4(C)C3CCC12C (centres undefined) -1.17%, COc1ccc(C(=O)N/N=C2\CCS(=O)(=O)c3ccc(F)cc32)cc1OC -0.529%, Cc1ccc(S(=O)(=O)N(C)c2ccc(OCC(=O)OCc3ccc(C#N)cc3)cc2)cc1 2.46%, O=c1[nH]nc(CSCc2ccccc2Cl)[nH]1 -8.43%, CN(Cc1ccccc1)C(=O)COC(=O)/C=C/c1ccc2c(c1)OCO2 0.927%, COc1ccc(NS(=O)(=O)c2cc(NC(=O)COc3ccccc3F)ccc2OC)cc1 -2.82%, Cc1cc(=O)[nH]c(N/N=C/c2c(C)nn(-c3ccccc3Cl)c2Cl)n1 24.5%

inhibition, active:
Cc1cc(Cl)ccc1NNC(=O)c1snnc1C 98.9%, C/C(=N\NC(=O)c1cccc(N2CCCC2=O)c1)c1ccc(N)cc1 99.1%, COCCNC(=S)N(CCc1c(C)[nH]c2ccc(C)cc12)Cc1cccnc1 90.7%, S=c1[nH]nc(-c2ccco2)n1/N=C/c1ccccc1 94.9%, CCCCN(CC)CCCNC(=O)CS(=O)(=O)Cc1nc(-c2cccc(OC)c2)oc1C 98.8%, COc1ccccc1NC(=O)CCN1CCN(c2ccc(Cl)cc2)CC1 89.1%, COc1ccc(NC(=O)CSc2nc(SC)ns2)c(OC)c1 84.5%, Cc1ccc(NC(=O)CSc2sc3c(O)cc(=O)[nH]c3c2C#N)cc1C 98.4%, CCN(CC)c1ccc(/C=N/Nc2nc(C)cc(=O)[nH]2)cc1 99.1%, CCCc1nc2ccccc2c(=O)n1/N=C/c1ccc(O)c(O)c1 98.6%, Cn1c2ccccc2c(=O)c2c(=O)n(Cc3ccco3)c(COc3ccccc3)nc21 96.8%, CSc1nc(C)cc(SC(C(C)=O)C(=O)Nc2ccccc2)n1 (centres undefined) 92.7%, CCC(=O)N1CCN=C1SCc1ccc(F)cc1 98.7%, CCOc1ccc(-c2n[nH]c(=S)n2/N=C/c2cc3c(cc2[N+](=O)[O-])OCO3)cc1 84.2%, CCOc1cc(/C=C2\SC(N3CCCC(C)C3)=NC2=O)ccc1O (centres undefined) 98%, O=c1cc(O)nc(SCc2ccccc2Cl)[nH]1 100%, COc1ccc2[nH]c(C(=O)N/N=C/c3cc(OC)c(OC)c(OC)c3)cc2c1 90.9%, O=C1CSC(c2cccc(F)c2)N1c1ccccc1F (centres undefined) 91.3%
